# Laboratory results: PubChem BioAssay (NCATS)
# Records with an inconclusive call do not appear. Values without a mark were called inactive. Calls of active or inactive are those of the source. Calls come from the whole dose curve; as a rule, active = well fitted inhibition curve with a large enough effect; inconclusive = small, poorly fitted or top-dose-only effect; inactive = flat fitted curve, though single readings scatter. Where a SMILES comes first, the peptide text is derived from it. [ ]: non-standard residue; d: D form.
# Target: Calcium and integrin-binding protein 1 (Homo sapiens) (UniProt Q99828)
# Sequence (Q99828 whole entry, looked up): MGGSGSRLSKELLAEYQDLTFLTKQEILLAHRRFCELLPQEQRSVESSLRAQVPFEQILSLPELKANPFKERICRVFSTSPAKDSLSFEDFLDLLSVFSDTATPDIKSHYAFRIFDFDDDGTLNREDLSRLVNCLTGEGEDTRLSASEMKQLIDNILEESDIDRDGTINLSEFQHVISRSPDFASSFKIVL
# Experiment: Primary qHTS for Identification of Calcium Integrin Binding Protein 1 (CIB1) Competitor (AID 1508620);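 note: GST tagged CIB1 binding a fluorescein labelled alphaIIb integrin peptide tracer; top concentration of the series differs between compounds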
# Settings: CIB1-GST / FITC-alphaIIb peptide fluorescence polarization; series mostly up to 57.7 µM; activity change, negative = inhibition: at the top concentration
# How it was run: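 CIB1-GST (1 uM final) and compound incubated 15 min at room temperature before adding FITC-alphaIIb peptide tracer (100 nM final). Competition for binding read by fluorescence polarization (ex 480, em 540) after another 15 min at room temperature.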
# % is set by controls: 0 for no effect and ±100 for the full control effect.
SMILES,"activity change, negative = inhibition",Potency
C=CCc1ccc(O[C@@H]2O[C@H](CO[C@@H]3O[C@@H](C)[C@H](O)[C@@H](O)[C@H]3O)[C@@H](O)[C@H](O)[C@H]2O)cc1,-1.5%,
CC1(C)CC(=O)N(CCCCN2CCN(c3ncccn3)CC2)C(=O)C1,2.62% [at 114 µM],
CC(C)[C@H]1CCC(CO)=C[C@@H]1/C=C(\CO)C(=O)O,-0.828% [at 114 µM],
C=CC(C)(O)CC/C=C(\C)C(=O)OC1CC2(C(=O)O)CCC3(C)C(=CCC4C5(C)CCC(OC6OC(COC7OCC(O)C(O)C7O)C(O)C(OC7OCC(O)C(O)C7O)C6OC6OC(CO)C(O)C(O)C6OC6OCC(O)C(O)C6O)C(C)(C)C5CCC43C)C2CC1(C)C (configuration not stated),-4.39% [at 12.4 µM],
CC(=O)N[C@H](Cc1ccc(O)cc1)C(=O)N[C@H](CCCN=C(N)N)C(=O)N[C@H](Cc1ccccc1)C(N)=O (Ac-[dY]-[dR]-[dF]-NH2),1.93% [at 114 µM],
COC(=O)[C@H](OC(C)=O)[C@H]1C(C)(C)C(=O)[C@H]2CC3=C4CC(=O)O[C@@H](c5ccoc5)[C@]4(C)CCC3[C@@]1(C)C2=O (some centres not stated),-2.09%,
CC(=O)O[C@@]1(C)C[C@@H](O)[C@]2(O)C=CO[C@@H](O[C@@H]3O[C@H](CO)[C@@H](O)[C@H](O)[C@H]3O)[C@@H]21,4.86%,
COc1cc(C2Oc3c(OC)cc(/C=C/C(=O)OC[C@H]4O[C@@H](OC(C)(C)C(=O)O)[C@H](O)[C@@H](O)[C@@H]4O)cc3C2CO)ccc1O (some centres not stated),0.591% [at 30.2 µM],
CC12CCC3C(C)(C)C(O)CCC3(C)C1Cc1c(oc(C(=O)O)cc1=O)O2 (configuration not stated),-1.58%,
C/C=C(/C)C(=O)O[C@H]1C=C(C)C[C@H](OC(=O)c2ccc(O)cc2)C2[C@](O)(C(C)C)CC[C@@]21C (some centres not stated),2.38% [at 30.2 µM],
Cc1onc(-c2ccccc2)c1C(=O)N[C@@H]1C(=O)N2[C@@H]1SC(C)(C)[C@@H]2C(=O)O,,inactive
C=C[C@@]1(C)CC(=O)C2[C@](C)(O1)[C@@H](OC(C)=O)[C@@H](O)[C@H]1C(C)(C)CCC[C@]21C (some centres not stated),1.14% [at 30.2 µM],
O=C(/C=C/c1ccc(O)c(O)c1)OCc1ccccc1O[C@@H]1O[C@H](CO)[C@@H](O)[C@H](O)[C@H]1O,-2.08%,
COc1ccc(C(O[C@@H]2O[C@H](CO)[C@@H](O)[C@H](O)[C@H]2O)C(CO)Oc2ccc(/C=C/CO)cc2OC)cc1O (some centres not stated),4.32%,
COC1=CC(=O)O[C@@H](/C=C/c2ccccc2)[C@@H]1O,1.26% [at 114 µM],
CC(=O)O[C@@H]1[C@H](O[C@@H]2O[C@H](CO)[C@@H](O)[C@H](O)[C@H]2O)[C@@H](O[C@@H]2O[C@@H](C)[C@H](O)[C@@H](O[C@@H]3O[C@H](CO)[C@@H](O)[C@H](O)[C@H]3O)[C@H]2O)[C@H](OC(=O)C23CCC4(C)C(=CCC5C6(C)CC(O)C(O[C@@H]7O[C@H](C(=O)O)[C@@H](O)[C@H](O)[C@H]7O)C(C)(C(=O)O)C6CCC54C)C2CC(C)(C)CC3O)O[C@@H]1C (some centres not stated),4.49% [at 12.4 µM],
O=C(/C=C/c1ccccc1)OCC1=CC[C@@H]2C(C(=O)O)=CO[C@@H](O[C@@H]3O[C@H](CO)[C@@H](O)[C@H](O)[C@H]3O)[C@H]12,0.537%,
